These results are taken from PubChem BioAssay (NCI).

A short description of experiment [1]: NCI Yeast Anticancer Drug Screen. Data for the rad50 strain (AID 155).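 Further: 0% = growth of vehicle-only cultures of the same strain.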 The note with it: S. cerevisiae rad50 strain growth inhibition; at 50.0 µM; active compounds read high. A digest of the protocol: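 Genetically altered yeast (DNA repair pathway); compound treatment; growth inhibition vs vehicle ctrl.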
Experiment [2] is described as follows: NCI Yeast Anticancer Drug Screen. Data for the mec2-1 strain (AID 157). To be noted: S. cerevisiae mec2-1 strain, at 50.0 µM, active compounds read high. The procedure, abridged:
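Strain: mec2-1 (DNA repair/cell cycle alteration). Compound exposure, then growth measured; inhibition expressed relative to vehicle.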

The nature of experiment [3]: NCI Yeast Anticancer Drug Screen. Data for the sgs1 mgt1 strain (AID 161).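 Further: 0% = growth of cultures given vehicle only.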 The note with it: S. cerevisiae sgs1 mgt1 strain, at 50.0 µM, active compounds read high. A digest of the protocol:
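Test agents were incubated with a DNA-repair-mutant yeast strain. Growth was then read and compared against vehicle-treated controls.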

Experiment [4] in a line: NCI Yeast Anticancer Drug Screen. Data for the cln2 rad14 strain (AID 165).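 Further: 0% = growth equal to vehicle treated cultures.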 The note with it: S. cerevisiae cln2 rad14 strain, at 50.0 µM, active compounds read high. The procedure, abridged: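 Compounds are applied to the cln2 rad14 yeast strain, and growth is then compared with that of vehicle-treated cultures to give inhibition.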
Experiment [5] is described as follows: NCI Yeast Anticancer Drug Screen. Data for the bub3 strain (AID 167). To be noted: S. cerevisiae bub3 mutant strain, at 50.0 µM, active compounds read high. A digest of the protocol:
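Yeast carrying a defined mutation is treated with each compound, and growth is compared with that of vehicle-exposed cells to give inhibition.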

Experiment [6] is described as follows: NCI Yeast Anticancer Drug Screen. Data for the mlh1 rad18 strain (AID 175). To be noted: S. cerevisiae mlh1 rad18 strain growth inhibition; at 50.0 µM; active compounds read high. A digest of the protocol: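 Read-out is yeast growth inhibition, calculated against vehicle-only controls. The compound was applied to a strain engineered with DNA damage repair alterations.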

Structures are written as SMILES. Compounds without any hit were thinned out: in the full panel of roughly 79,000, 15% have a hit. A number with no mark means an inactive call. Calls of active or inactive are those of the source. No stated cut-off is given here; in the data, active means growth inhibition above about 70%; inactive means the rest.

As to `CC(C)c1ccccc1N1C(=O)CC(Sc2ccccc2N)C1=O` (stereo unspecified), the growth inhibition is -5.45% in experiment [1]; -12.8% in experiment [2]; -9.25% in experiment [3]; -28.6% in experiment [4]; 0.15% in experiment [5]; 3.8% in experiment [6].
As to `Cc1ccc(S(=O)(=O)N/N=C(/c2ccccc2)c2ccsc2C)cc1`, the growth inhibition was 6.7% in experiment [1]; 37.3% in experiment [2]; 37% in experiment [3]; 24.2% in experiment [4]; 41.3% in experiment [5]; 53.4% in experiment [6].
Take `CCOC(=O)/C(C)=C\C1C(C)=CC(=O)CC1(C)C` (stereo unspecified): the growth inhibition in experiment [1] is -0.05%; in experiment [2] it was -16.1%; in experiment [3] it was -5.1%; in experiment [4], -29%; in experiment [5] it was 20.4%; in experiment [6], -7.15%.
Consider `CCCCNC(C(=O)c1ccccc1)c1ccccc1` (stereo unspecified), for which the growth inhibition in experiment [1] is 4.85%; in experiment [2], 17.1%; in experiment [3], 0.45%; in experiment [4] it was -16.6%; in experiment [5], 13.9%; in experiment [6], 26.4%.
As for `COc1ccc(OC)c2c(Cl)ccnc12`, the growth inhibition in experiment [1] is 17.1%; in experiment [2], 15.1%; in experiment [3] it was 15.6%; in experiment [4], 20.8%; in experiment [5], 11.1%; in experiment [6], 24.5%.
As to `CCOC(=O)CCC(NC1=C(Cl)C(=O)c2ccccc2C1=O)C(=O)O` (stereo unspecified), the growth inhibition in experiment [1] is 12.2%; in experiment [2], 2.15%; in experiment [3], 20.4%; in experiment [4], -63.1%; in experiment [5], 0.15%; in experiment [6], 24.9%.
Consider `C[N+](C)(C)CCCc1ccc2oc3ccccc3c2c1`, for which the growth inhibition in experiment [1] was 21.8%; in experiment [2] it was 8.65%; in experiment [3], 7.35%; in experiment [4], 6.15%; in experiment [5] it was 0.7%; in experiment [6] it was 7.95%.
On to `CC(=O)n1c(=O)c2cc3c(=O)n(-c4cccc(C#N)c4)c(=O)c3cc2c1=O`, for which the growth inhibition in experiment [1] is -25.4%; in experiment [2], -19.4%; in experiment [3], 9.65%; in experiment [4] it was 7.65%; in experiment [5] it was 4.8%; in experiment [6], -9.65%.
With `N#CC[N+]1(Cc2ccccn2)CCCC1`, the growth inhibition in experiment [1] is -4.5%; in experiment [2], -2.05%; in experiment [3] it was -13.8%; in experiment [4], 6.4%; in experiment [5], -2.5%; in experiment [6], -7.8%.
On to `CCOc1cccc(-c2ccccc2)c1`, for which the growth inhibition in experiment [1] was 18.3%; in experiment [2] it was 17.6%; in experiment [3] it was 16.9%; in experiment [4] it was 9.35%; in experiment [5], 1.1%; in experiment [6], -0.35%.
In the case of `COc1cccc(NC(=O)NC(C)(C)C)c1`, the growth inhibition is 8.2% in experiment [1]; -16.1% in experiment [2]; 1.2% in experiment [3]; -42.1% in experiment [4]; -0.7% in experiment [5]; -0.05% in experiment [6].
For the molecule `CCOC(=O)/C=C\C(=O)OCC`, the growth inhibition is 29.7% in experiment [1]; 2.55% in experiment [2]; 9.35% in experiment [3]; 10% in experiment [4]; 9.95% in experiment [5]; -1.1% in experiment [6].
On to `Cc1ccc(CNC(=S)Nc2ccc(F)cc2)c(C)c1`, for which the growth inhibition in experiment [1] was -7.6%; in experiment [2], 30.1%; in experiment [3], 30.4%; in experiment [4], -24.7%; in experiment [5], 46.1%; in experiment [6] it was 27.4%.
Consider `O=C(O)C1CCCCC1O` (stereo unspecified), for which the growth inhibition in experiment [1] is -11.6%; in experiment [2], 21.1%; in experiment [3], -5.25%; in experiment [4], 23.3%; in experiment [5], 21.4%; in experiment [6], 1.3%.
For `COC1=CC(=O)C2CC=C(C)CC2(C)C1=O` (stereo unspecified), the growth inhibition in experiment [1] was -7.9%; in experiment [2], -12.4%; in experiment [3] it was -16.6%; in experiment [4] it was 18%; in experiment [5] it was -0.05%; in experiment [6], -3.8%.
As for `Cc1ccc(C(=S)NC(=O)Nc2ccccc2)cc1`, the growth inhibition is -7.1% in experiment [1]; 9.45% in experiment [2]; -17.8% in experiment [3]; -20.9% in experiment [4]; 45.8% in experiment [5]; 1.45% in experiment [6].
On to `ClCCOCCOc1ccccc1Cl`, for which the growth inhibition was -24% in experiment [1]; -13.8% in experiment [2]; -8.1% in experiment [3]; -9.95% in experiment [4]; -22.1% in experiment [5]; -7% in experiment [6].
In the case of `C[n+]1cccc2c(=O)c3ccccc3oc21`, the growth inhibition in experiment [1] was 0.8%; in experiment [2], -14.5%; in experiment [3], -6.25%; in experiment [4] it was -17.9%; in experiment [5], 4.65%; in experiment [6], -20.2%.
Consider `O=C1C/C(=C\c2ccccc2O)C(=O)c2ccccc21`, for which the growth inhibition in experiment [1] is 66.3%; in experiment [2] it was 61.1%; in experiment [3] it was 83.4% (active); in experiment [4], 57.8%; in experiment [5], 54.8%; in experiment [6] it was 82.8% (active).
With `CCOC(=O)N1CCN(Cc2cc(=O)n3cc(C)ccc3n2)CC1`, the growth inhibition was -14.1% in experiment [1]; -15.5% in experiment [2]; 11.3% in experiment [3]; 16.2% in experiment [4]; 5.95% in experiment [5]; 2.2% in experiment [6].
As for `COC(=O)C(Cc1nc2ccccc2[nH]c1=O)C(=O)C(=O)Nc1ccc(OC)cc1[N+](=O)[O-]` (stereo unspecified), the growth inhibition in experiment [1] is -14.4%; in experiment [2], -9.5%; in experiment [3], 14.3%; in experiment [4] it was -77.2%; in experiment [5], -1.4%; in experiment [6], 5.5%.
